HT1080 IDH1KD tx: toxicity to HT-1080 IDH1 knockdown cells (counter line) | HT-1080 IDH1 knockdown viability, ATP luminescence, 48 h | Potency, µM (top dose mostly 46.1 µM), hits mostly cytotoxic | 360,000 tested, 2% active
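IDH1KD HT-1080 cells, 750/well, RPMI + 5% FBS; compound pinned after 2 h settling; 48 h, 37 °C; CellTiter-Glo luminescence; % activity normalised to DMSO and no-cell wells; curves fitted, classed by r2 and efficacy.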
HT1080-NT tox: kills 2HG-producing HT-1080-NT fibrosarcoma cells. HT-1080-NT fibrosarcoma viability, CellTiter-Glo ATP luminescence, 48 h. Potency, µM (series often up to 46.1 µM), most hits filed as cytotoxic. 360,000 tested, 1.6% active;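 further: NT is the 2HG producing partner of a matched IDH1 knockdown line; nearly all actives have a fitted effect of over 55% in size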
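Fibrosarcoma NT cells, 750 per well in 5% FBS RPMI, were exposed to compound for 48 hours. Viability: CellTiter-Glo luminescence.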
ATXN viability: reduces viability in counter-screen for ATXN expression inhibitors. Potency, µM (titrated, usually from 56.7 µM), usual class: cytotoxic. S2 cells (HEK-293 line with an ATXN2-luciferase reporter) viability, CellTiter-Fluor protease fluorescence, 24 h. 400,000 tested, 0.49% active. AID 651635; further: nearly all actives have a fitted effect of over 40% in size
KB-3-1 cytotox: KB-3-1 parental cell cytotoxicity; KB-3-1 viability, CellTiter-Glo ATP luminescence, 72 h; Potency, µM (doses to about 46.1 µM), hits mostly cytotoxic; 400,000 tested, 1.4% active; further: nearly all actives have a fitted effect of over 60% in size
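Parental KB-3-1 adenocarcinoma cells in phenol-red-free DMEM with 10% FBS were pin-treated with compounds at several concentrations, incubated 72 h at 37 °C, and viability read by CellTiter-Glo luminescence; concentration-effect curves were fitted after normalization.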
ATXN2 expr inh: reduces ATXN2 reporter expression in HEK-293 cells; HEK-293 ATXN2-luciferase reporter, luminescence, 24 h; Potency, µM (series often up to 57 µM), most hits filed as inhibitors; 360,000 tested, 0.72% active; AID 1745845; further: nearly all actives have a fitted effect of over 55% in size
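ATXN2-luciferase reporter cells (luciferase flanked by upstream and downstream ATXN2 gene portions) were treated 24 h at 37 °C with compounds at up to 57 uM. SteadyGlo luminescence gave expression; GF-AFC fluorescence gave viability.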
KB-V1 MDR tox: kills drug-selected multidrug resistant KB-V1 cells | 400,000 tested, 3.4% active | KB-V1 MDR cells viability, CellTiter-Glo, 72 h | Potency, µM (titrated, usually from 46.1 µM), usual class: cytotoxic; further: nearly all actives have a fitted effect of over 60% in size
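Luminescent ATP read-out (CellTiter-Glo, 10 min) measures survival of drug-selected KB-V1 MDR cells after 72 h, 37 degrees C compound exposure. Medium: phenol-red-free DMEM, 10% FBS. Values from fitted concentration-response curves.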
Numbers stand for hits; . = inactive; ? = inconclusive; / = no result shown; [ ] = dose if it differs, or a comment. Sampled rows, rich in hits. Any-hit rate of the full collection: about 6.2%. The call rests on the fitted dose curve; in most records, active means well fitted curve in the direction sought with a large enough effect; inconclusive means small, poorly fitted or top-dose-only effect, or another doubt; inactive means no such curve, though single readings can be large; an effect the other way counts as inactive or inconclusive.

SMILES	HT1080 IDH1KD tx	HT1080-NT tox	ATXN viability	KB-3-1 cytotox	ATXN2 expr inh	KB-V1 MDR tox
COc1ccc(-c2cc3nc(-c4ccccc4)cc(N4CCN(C(C)=O)CC4)n3n2)cc1	16.4µM	?	?	.	?	.
COc1ccc(CNCC(O)(c2ccccc2)c2ccc(F)cc2)cc1 (configuration not stated)	?	.	.	.	.	.
CC(=O)Nc1ccc(S(=O)(=O)Nc2c(C)nn(-c3ccccc3)c2C)cc1	.[9.24 µM]	.	?	.	.	.
CCCC(CCC)(C(=O)OCC)C(=O)OCC	/	/	.	/	.	/
Cc1[nH]n(-c2ccc([N+](=O)[O-])cc2)c(=O)c1C=NCC1CCCO1 (configuration not stated)	.	.	.	?	.	?
Cc1ccc(Nc2ncccc2C(=O)O)cc1C	.	.	.	.	.	.
O=C(NCc1ccc2c(c1)OCO2)c1ccc(CS(=O)(=O)c2cccc(C(F)(F)F)c2)o1	.	.	?	.	.	18µM
CCCCCc1c(-c2ccc(Cl)cc2)ncn1CCc1ccccc1OC	16.4µM	?	/	?	.	11.6µM
CN1CCN(CC(=O)N2CCn3c4c(c5cc(C6CCCCC6)ccc53)CCCC42)CC1 (configuration not stated)	23µM	?	?	?	?	.
COc1ccc(-c2cc(C(F)(F)F)nc(-n3nc(C(F)(F)F)cc3C)n2)cc1	/	/	.	.	.	.
CC(=O)N=c1sccn1CC(O)c1ccccc1 (configuration not stated)	.	.	.	.	.	.
CCN(CC)C(=O)c1ccc(/C=C/c2c[nH]c3ccccc23)[n+](C)c1	.	.	?	.	.	.
COc1cc(OC)c(NC(=O)c2c(C)oc3ncn(C)c(=O)c23)cc1Cl	/	/	.	.	.	.
COC(=O)c1ccc(NC(=O)C(=O)N2CCN(C(=S)Nc3ccc(C)cc3)CC2)cc1	.	.	.	.	.	.
CC(Oc1cccc(Cl)c1)C(=O)Nc1cc(S(=O)(=O)N2CCOCC2)ccc1N1CCCCC1 (configuration not stated)	.	.	.	?	.	18µM
OCCNc1ncnc2c1c(-c1ccccc1)c(-c1ccccc1)n2Cc1ccco1	.	.	.	.	.	?
COCCNC(=S)N/N=C(\C)c1ccc(-n2ccnc2)cc1	10µM	?	.	.	.	?
NS(=O)(=O)c1ccc(N2N=C(c3ccc(Br)cc3)CC2c2ccc(F)cc2)cc1 (configuration not stated)	12µM	6.5µM	/	?	?	?
Cn1c(=NC(=O)C2=NNC(=O)CC2)sc2ccccc21	.	.	.	3.3µM	.	1.5µM
O=C1C(=Cc2ccc(F)cc2)CCc2ccccc21	.	.	.	.	.	.
COc1ccc2c(=O)c3c(=O)n(Cc4ccco4)c(-c4ccc(C)cc4)nc3oc2c1	.	.	.	.	.	.
Cc1ccc(-c2noc(C3CCCN(C(=O)c4cccc(F)c4)C3)n2)cc1 (configuration not stated)	.	.	?	.	/	.
Oc1ccc(Br)cc1-c1ccnn1-c1ccccc1	7.3µM	?	.	?	?	?
COc1cccc(-c2nnc(NC(=O)c3ccc(S(=O)(=O)N4CC(C)OC(C)C4)cc3)o2)c1 (configuration not stated)	9.2µM	?	?	?	?	?
CCCOc1ccc(C(F)(F)F)cc1NC(=O)CCc1c(C)noc1C	.	.	.	.	.	.
SMILES	HT1080 IDH1KD tx	HT1080-NT tox	ATXN viability	KB-3-1 cytotox	ATXN2 expr inh	KB-V1 MDR tox
Cc1ccc2c(c1)C=CC(C#N)N2C(=O)Oc1ccccc1 (configuration not stated)	.	.	.	.	/	.
CCCc1nnc(NC(=O)c2ccc(S(=O)(=O)N(C)c3ccccc3OC)cc2)s1	.	.	.	.	.	15µM
Cn1nnnc1Sc1ncnc2scc(-c3ccc(Br)cc3)c12	/	/	12.6µM	11.6µM	15.8µM	?
CCN(CC)S(=O)(=O)c1cccc(C(=O)Nc2cccnc2)c1	.	.	.	.	.	21µM
CCc1ccc(NC(=O)N(Cc2cn(CC)c3ccccc23)C2CCCCC2)cc1	/	/	/	?	?	.
O=C(NC(=S)Nc1ccc(N2CCCCC2)cc1)c1cccs1	3.98µM	1.26µM	.	.	.	.
Cc1cccc(C2NC(=O)c3ccccc3N2)c1 (configuration not stated)	?	?	.	13µM	.	?
CN(C)c1ccc(CNC(=O)C2(C)Cc3c(-c4ccc5c(c4)OCO5)ccnc3O2)cc1 (configuration not stated)	?	?	.	7.3µM	.	12µM
CCOc1ccccc1C1C2CCCCC2(O)CCN1C(=O)c1cccs1 (configuration not stated)	.	.	.	.	.	23.1µM
O=C1CC(c2cccc(Cl)c2)CC(O)=C1C=NC1CCCC1 (configuration not stated)	.	.	.	.	.	21µM
Nc1ncnc2c1ncn2C1C=C(CO)C(O)C1O (configuration not stated)	?	?	?	8.2µM	?	?
O=C(c1cc(COc2ccc(F)cc2Cl)on1)N1CCCCCC1	.	.	.	.	/	.
Cc1cc(C)c2oc(-c3ccc(C)c(NC(=O)/C=C/c4ccco4)c3)nc2c1	/	/	.	.	.	.
COc1ccc(SC[C@H](C)CN2CC[C@H](O)CCC2=O)cc1	/	/	/	.	/	.
N#CCC1c2ccccc2CCN1C(=O)Nc1cccc(Cl)c1 (configuration not stated)	?	.	.	.	.	16.4µM
C=CC(=O)N1C/C(=C/c2ccc(F)cc2)C(=O)/C(=C\c2ccc(F)cc2)C1	2.9µM	?	7.1µM	?	5.6µM	.
COc1ccc(N(CC(=O)NC2CCCC2)C(=O)Cn2nnc(-c3ccc(C)cc3)n2)cc1OC	.	.	.	.	.	13µM
Cc1cc(C(=O)N2CCc3ccccc32)n(-c2ccccc2)n1	?	?	?	10.3µM	.	?
Cc1ccc(S(=O)(=O)NCC(=O)N/N=C/c2ccccc2O)cc1	?	?	.	.	14µM	.

Screens: PubChem BioAssay, National Center for Advancing Translational Sciences (NCATS)
